Screens as filed in PubChem.
DRV1 agonist – qHTS for Agonists of Human Resolvin D1 Receptor DRV1 | hit rate 2.5% among 48,000 | AID 1346428, 2018 | activation, % at 76.9 µM | Probable G-protein coupled receptor 32 (Homo sapiens), O75388 | CHO-K1 GPR32 beta-arrestin PathHunter luminescence, 90 min; zero percent set by DMSO-only wells;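 active = activation of at least 60% and not above a set upper limit, about 1 call in 100 departs from these limits; inconclusive = activation of 40% to 60%, or above that upper limit; inactive = activation under 40%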
Target sequence (O75388 whole entry, looked up): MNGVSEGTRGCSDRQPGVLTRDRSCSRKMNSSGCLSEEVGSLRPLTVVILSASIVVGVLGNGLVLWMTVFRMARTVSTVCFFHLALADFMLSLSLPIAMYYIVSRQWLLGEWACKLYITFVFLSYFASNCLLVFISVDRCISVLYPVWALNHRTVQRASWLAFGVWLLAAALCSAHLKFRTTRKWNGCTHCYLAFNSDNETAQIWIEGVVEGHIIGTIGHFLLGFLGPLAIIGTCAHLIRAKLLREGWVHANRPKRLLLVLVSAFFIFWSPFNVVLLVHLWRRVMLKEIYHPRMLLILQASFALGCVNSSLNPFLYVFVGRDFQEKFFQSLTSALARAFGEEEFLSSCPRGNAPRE
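Agonism was scored as beta-arrestin recruitment to ProLink-fused GPR32 in stably transfected CHO-K1 cells, giving a chemiluminescent beta-Gal signal; compounds were incubated 90 min at 37 °C.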
SKOV3 invasion – Primary qHTS assay for Inhibitors of ovarian cancer metastasis using an organotypic tumor microenvironment (TME) model. SKOV3ip1-GFP adhesion/invasion on 3D omental model, fluorescence. Potency, µM (highest dose often 45.8 µM), hits mostly inhibitors. hit rate 0.1% among 46,000. AID 1963576, 2024; note: nearly all actives have a fitted effect of over 65% in size
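Adhesion/invasion was scored as fixed GFP-labeled SKOV3ip1 cell counts (488/509 nm), normalized to DMSO and tomatine controls. Cancer cells in serum-free medium, with four compound doses (0.36-46 umol/L), sat 2 hr at RT then 16 hr at 37 C on a 48 hr fibroblast/mesothelial/ECM culture.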
HTT promoter inh – Primary qHTS for Identification of Small Molecule Inhibitors of Huntingtin Promoter Activity; HEK293 HTT promoter firefly luciferase reporter, 24 h; Potency, µM (top dose mostly 57.5 µM), hits mostly inhibitors; hit rate 0.93% among 48,000; AID 1508623, 2021; note: nearly all actives have a fitted effect of over 50% in size
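HEK293 luciferase promoter-reporter cells (2,500/well) plated 24 h, then compounds added at up to 57.5 uM final for 24 h at 37 °C. Firefly luminescence by Dual-Glo, normalized to vehicle (0%) and zero RLU (-100%).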
HTT-AS promoter – Primary qHTS for Identification of Small Molecule Activators of Huntingtin-Antisense Promoter Activity; HEK293 HTT-AS promoter firefly luciferase reporter, 24 h; response scale: percent change from vehicle, -100% = no light; Potency, µM (doses to about 57.5 µM), usual class: activators; hit rate 0.24% among 48,000; AID 1508624, 2021; note: nearly all actives have a fitted effect of over 55% in size
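HEK293 Fluc reporter, 2,500 cells/well, 24 h pre-culture; cpds up to 57.5 uM final, 24 h 37 degrees C; Dual-Glo, 10 min RT; normalized vehicle = 0%, zero RLU = -100%.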
NTMT1 inhibitor – Primary qHTS for Inhibitors of N-terminal methyltransferase 1 (NTMT1): MTaseGlo Assay. NTMT1 MTase-Glo SAH luminescence, purified enzyme. N-terminal Xaa-Pro-Lys N-methyltransferase 1 (Homo sapiens), Q9BV86. hit rate 2.5% among 59,000. Potency, µM (doses to about 114 µM), actives largely listed as inhibitors; note: nearly all actives have a fitted effect of over 65% in size
Hits are given with their value; . = inactive; ? = inconclusive; / = no result given; ! = not confirmed by another sample. Most compounds without a hit are left out; they make up all but 4.5% or so of the library. Unless noted, calls come from the whole dose curve; as a rule, active = well fitted curve in the direction sought with a large enough effect; inconclusive = small, poorly fitted or top-dose-only effect, or another doubt; inactive = no such curve, though single readings can be large; an effect the other way counts as inactive or inconclusive.

SMILES	DRV1 agonist	SKOV3 invasion	HTT promoter inh	HTT-AS promoter	NTMT1 inhibitor
COc1ccc(-c2noc(C3CC(=O)N(c4ccccc4)C3)n2)c(OC)c1 (stereo not given)	?	.	.	.	.
CCCN1CCCc2cc(CN(CCCN3CCOCC3)C(=O)Nc3ccc(Cl)c(Cl)c3)ccc21	.	.	.	.	79.4µM
CC(C)(C)c1ccc(-c2nc(SCCCOc3ccccc3)n3[nH]c(=O)cc3n2)cc1	.	.	.	.	?
COc1ccc(-c2cnc3c(-c4cccc5ncccc45)cnn3c2)cc1	/	/	/	/	.
Cc1oc2ncnc(N3CCCCC3)c2c1C(=O)Nc1cccc(F)c1	.	?	.	.	.
COc1ccc(NCc2cccn2-c2nnc(N3CCOCC3)s2)cc1OC	.	.	?	.	.
CCOC(=O)c1nc(NCc2ccc(Cl)cc2)c2c(C)noc2n1	65	.	.	.	.
CC(=O)Nc1c(C)nn(-c2ccccc2)c1N1CCC(C(=O)Nc2cccc(C(F)(F)F)c2)CC1	.	.	.	.	.
CCOCCn1c(=NC(=O)c2ccc3c(c2)OCCO3)sc2cc(OCC)ccc21	.	.	.	.	.
Cc1ccc(-n2ncc3c(NC(C)c4ccccc4)ncnc32)cc1 (stereo not given)	?	.	.	.	.
COc1cc(CNC(=O)c2ccc3nc(CCc4ccccc4)oc3c2)cc(OC)c1OC	.	.	?	.	.
CCOc1ccc(NC(=O)Cn2nnc(C(=O)NCCc3ccccc3)c2N)cc1	88	.	.	.	.
O=C(NCc1ccco1)c1c[nH]c2ccc(S(=O)(=O)Nc3ccc(F)cc3F)cc2c1=O	63	.	.	.	.
COC(=O)CN1C(C(=O)c2ccccc2)=C(OC(=O)c2ccc(F)cc2)c2ccccc2S1(=O)=O	.	.	.	.	.
Cc1ccc(C)c(N2CCN(C(=O)C3CCCN(S(=O)(=O)c4cccc5nsnc45)C3)CC2)c1 (stereo not given)	66	.	?	.	.
O=C(NCCc1ccccc1)c1c[nH]c2ccc(S(=O)(=O)Nc3ccc(F)cc3F)cc2c1=O	100	.	.	.	.
CCOc1ccc(Nc2c(S(=O)(=O)c3ccc(C)cc3)cnc3ccccc23)cc1	.	.	?	.	?
Cc1ccc(C(=O)NCC(c2cccs2)S(=O)(=O)c2cccs2)cc1C (stereo not given)	.	.	.	.	.
CCOC(=O)N1CCC(n2c(=O)[nH]c3cc(Cl)ccc32)CC1	72	/	?	.	.
Cc1ccc(C(=O)c2cn(Cc3c(F)cccc3Cl)c3nc(C)ccc3c2=O)cc1	82	.	.	.	.
Cc1coc2cc3oc(=O)c(CCC(=O)N4CCCCC4)c(C)c3cc12	107	.	/	/	/
CCOc1ccccc1NC(=O)C1CCC(CNS(=O)(=O)c2ccc3c(c2)CCCC(=O)N3)CC1 (stereo not given)	.	.	?	.	.
CCCCCN=C(N)N/N=C/c1c[nH]c2ccc(OC)cc12	73.5	/	?	.	?
OCCN1CCN(CCCN2c3ccccc3Sc3ccc(Cl)cc32)CC1	.	/	.	.	?
COc1cccc(NC(CNS(=O)(=O)c2ccc(Cl)cc2)c2ccccc2)c1 (stereo not given)	77.4	.	?	.	.
SMILES	DRV1 agonist	SKOV3 invasion	HTT promoter inh	HTT-AS promoter	NTMT1 inhibitor
CC(=O)c1ccc(N2CCN(S(=O)(=O)c3ccc(-c4coc(C)n4)cc3)CC2)cc1	63.0	.	?	.	.
Cc1ccc(OCc2nc(-c3ccc(C(=O)NCCc4ccc(S(N)(=O)=O)cc4)cc3)oc2C)cc1	82	.	?	.	.
Cc1coc2cc3oc(=O)c(CC(=O)N4CCCCC4)c(C)c3cc12	.	.	.	.	.
O=c1[nH]sc2cc(Cl)ccc12	.	/	.	?	2.8µM
CC1=C(C(=O)Nc2nncs2)C(c2nn(C)cc2Cl)N=C(Nc2nc3ccccc3o2)N1 (stereo not given)	/	/	/	/	.
FC(F)(F)c1cccc(-n2cc(-c3ccccc3)c3c(N4CCCCC4)ncnc32)c1	.	.	.	.	.
C=CCc1ccccc1OCc1nc2ccc(C)cc2[nH]1	.	.	.	.	.
